{"source": "paper PMC7819943", "about": "“Rice protein-binding microarrays: a tool to detect cis-acting elements near promoter regions in rice”", "note": "Whole data set: some 35,000 sequences, median “fluorescence intensity (a.u.)” near 10,000, cut for the highest 2% near 52,000. The sample holds the highest values, similar sequences and a random draw of the others, so the mix is not that of the screen."}
{"target": "T1, OsWOX13 (Oryza sativa, UniProt Q5QMM3 1-267)", "T1 sequence": "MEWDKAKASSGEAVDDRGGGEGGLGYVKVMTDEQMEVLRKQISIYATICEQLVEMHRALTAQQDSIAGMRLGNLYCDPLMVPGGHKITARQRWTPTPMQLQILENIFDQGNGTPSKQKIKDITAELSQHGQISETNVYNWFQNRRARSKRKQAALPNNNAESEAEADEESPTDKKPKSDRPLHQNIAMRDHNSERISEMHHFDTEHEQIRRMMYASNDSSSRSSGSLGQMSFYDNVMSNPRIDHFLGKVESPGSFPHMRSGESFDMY", "experiment": "protein-binding microarray (RPBM); PBS, 2% BSA, 51.3 ng/ul salmon testes DNA, 50 uM zinc acetate, 200 nM TF, 25 C, 1 h; high values mean tight binding", "conditions": "protein: recombinant; tags: N-terminal polyhistidine and DsRed monomer fusion (pET32a); label: CyDye5-dUTP incorporated in the synthesized complementary strand; 3' TTTTT single-stranded linker to array surface; dsDNA, one strand shown", "method_in_brief": "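Binding signal is defined as the fluorescence intensity of each feature in arbitrary units, read on an Axon 4000B scanner. Transcription factors with N-terminal polyhistidine and DsRed fusions came from E. coli BL21-CodonPlus and were purified on Ni–NTA. They were incubated at 200 nM for 1 h at 25 °C on a custom Agilent array that had been made double-stranded with Cy5-dUTP, with 50 µM zinc acetate present, and the array was washed.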"}
{"sequence": "AATTGATTTACAATACTTCCTCCGTTTCACAATATAAGTGCGGAGTCACCTAGTGCAG", "binding signal": "24700 fluorescence intensity (a.u.)"}
{"sequence": "GATAAATTAATAAAATTATCAAAATTTTATGATTGGTTTACGGAGTCACCTAGTGCAG", "binding signal": "54900 fluorescence intensity (a.u.)"}
{"sequence": "ATAACATTATCATTATAGACATTGATATATGAGATAATAGCGGAGTCACCTAGTGCAG", "binding signal": "6010 fluorescence intensity (a.u.)"}
{"sequence": "ATGTCGACATACGTAATTAATGTACACTCAGAACATGTCGCGGAGTCACCTAGTGCAG", "binding signal": "4870 fluorescence intensity (a.u.)"}
{"sequence": "TACGCTATACGCAGTAATTGATATATATAATCTTCATGGTCGGAGTCACCTAGTGCAG", "binding signal": "8920 fluorescence intensity (a.u.)"}
{"sequence": "TCGACTTCTGATTGATGTCAGTAATGGTGTACCAGTGCTGCGGAGTCACCTAGTGCAG", "binding signal": "41200 fluorescence intensity (a.u.)"}
{"sequence": "AGATGCTGCATGGTTGATTGGTTTCAAGTAATTTCATGGGCGGAGTCACCTAGTGCAG", "binding signal": "7340 fluorescence intensity (a.u.)"}
{"sequence": "GCATGTTGATTATACCAGTAAGTTTCACGCACGCACACCGCGGAGTCACCTAGTGCAG", "binding signal": "13000 fluorescence intensity (a.u.)"}
{"sequence": "AATTAATCATGCAATAAAACAAATTTCGTTTTGCGTGCTACGGAGTCACCTAGTGCAG", "binding signal": "6310 fluorescence intensity (a.u.)"}
{"sequence": "AGAGACAGCGAATCAATTAGCCAATGCTAATAATTTATAACGGAGTCACCTAGTGCAG", "binding signal": "8160 fluorescence intensity (a.u.)"}
{"sequence": "CATATTGACAGCTTTGTAATTGCATTTGACAGGTTCAACCCGGAGTCACCTAGTGCAG", "binding signal": "60500 fluorescence intensity (a.u.)"}
{"sequence": "TAGGCCCACTAATTAGGCCCATCCAACACGCCGTCCGACGCGGAGTCACCTAGTGCAG", "binding signal": "4020 fluorescence intensity (a.u.)"}
{"sequence": "ACTCCACACACTGATCAACACTAATCAGCATGTACATTTGCGGAGTCACCTAGTGCAG", "binding signal": "4090 fluorescence intensity (a.u.)"}
{"sequence": "ATAATTATTCTGTTAATTAATCAATTATTATCTGGGAATCCGGAGTCACCTAGTGCAG", "binding signal": "63600 fluorescence intensity (a.u.)"}
{"sequence": "TTAATTAATTAATTTTCTTCCTAAACATATCCGCTAATCCCGGAGTCACCTAGTGCAG", "binding signal": "53500 fluorescence intensity (a.u.)"}
{"sequence": "CACCAATCAGGGTTCCAAGTAGAAGAGGTGGGCAGAGAGCCGGAGTCACCTAGTGCAG", "binding signal": "6870 fluorescence intensity (a.u.)"}
{"sequence": "CTGCTGCTTGATTATTTGGGTTCAACTGGCAAGAACTATGCGGAGTCACCTAGTGCAG", "binding signal": "8890 fluorescence intensity (a.u.)"}
{"sequence": "GAAATAGATTAATTATAGCTAAAACATTTTCTCGACCTTGCGGAGTCACCTAGTGCAG", "binding signal": "52800 fluorescence intensity (a.u.)"}
{"sequence": "GATGCCATCTAATTTTAAATGATGATGTGGAGAAGAGAGTCGGAGTCACCTAGTGCAG", "binding signal": "7100 fluorescence intensity (a.u.)"}
{"sequence": "AAATTGTATTCCTAATTGGACTCTCTTTTCCTTTTCTAATCGGAGTCACCTAGTGCAG", "binding signal": "3430 fluorescence intensity (a.u.)"}
{"sequence": "TAATTGATTAATTAATAATACTCCAGCTGCAGCAACGGCACGGAGTCACCTAGTGCAG", "binding signal": "47300 fluorescence intensity (a.u.)"}
{"sequence": "CGTAAACATCTGATGAGTACCTCACATGTTGAACATCTCCCGGAGTCACCTAGTGCAG", "binding signal": "3900 fluorescence intensity (a.u.)"}
{"sequence": "AGTAATTGATTAATTTTGTGACAGAGGTGGTCACTATATGCGGAGTCACCTAGTGCAG", "binding signal": "61000 fluorescence intensity (a.u.)"}
{"sequence": "TCGCCAATGATTGATCGCCTCATTCCCTCCTCCTCCTCCTCGGAGTCACCTAGTGCAG", "binding signal": "57300 fluorescence intensity (a.u.)"}
{"sequence": "ATGTTCCTGATTACCCGGTTAGTAAAATTTGAATCGTACTCGGAGTCACCTAGTGCAG", "binding signal": "10600 fluorescence intensity (a.u.)"}
{"sequence": "CAAAACTGTCATTTTGTATGATTTCTCTCTCATCAATTGGCGGAGTCACCTAGTGCAG", "binding signal": "17500 fluorescence intensity (a.u.)"}
{"sequence": "TATGAATGCATTATGATTACTATTTGCTAATCATAAGTGGCGGAGTCACCTAGTGCAG", "binding signal": "11000 fluorescence intensity (a.u.)"}
{"sequence": "ACGTGATACATCTTGTTCTAGATTTGTTTAATTTAAGCCACGGAGTCACCTAGTGCAG", "binding signal": "3240 fluorescence intensity (a.u.)"}
{"sequence": "CCCAAATTAATCATCATGTAATAGAATGATATATTCATTGCGGAGTCACCTAGTGCAG", "binding signal": "49200 fluorescence intensity (a.u.)"}
{"sequence": "TTAAATAAATTACTTTTAAATTAATAAAATGTTTGAATATCGGAGTCACCTAGTGCAG", "binding signal": "5500 fluorescence intensity (a.u.)"}
{"sequence": "AGCCTAATTAATTTGTCATTAGCAAATGTTTACTGTAGCACGGAGTCACCTAGTGCAG", "binding signal": "57000 fluorescence intensity (a.u.)"}
{"sequence": "TTAATGACTATTTAGTTGACATGTAAGAAACAGGGGATTTCGGAGTCACCTAGTGCAG", "binding signal": "3450 fluorescence intensity (a.u.)"}
{"sequence": "TGTATTTAATTAGTTTGACAGAAACAAATTTGCTCAGTTACGGAGTCACCTAGTGCAG", "binding signal": "37100 fluorescence intensity (a.u.)"}
{"sequence": "CAAAATTTGAAGTTTGATTGAAATTGGTACGATGTGATGGCGGAGTCACCTAGTGCAG", "binding signal": "62400 fluorescence intensity (a.u.)"}
{"sequence": "ACATTCCAAAATTTGACCAAATTTGTTCACTCGTTGACTGCGGAGTCACCTAGTGCAG", "binding signal": "3660 fluorescence intensity (a.u.)"}
{"sequence": "CATGATAGATCAGGCAGAGAGCAGATCAGAGCAAGCATGTCGGAGTCACCTAGTGCAG", "binding signal": "11800 fluorescence intensity (a.u.)"}
{"sequence": "TCCGATTAATGTGGAAATTTCTAGCCTCCACAGCGAACGTCGGAGTCACCTAGTGCAG", "binding signal": "8650 fluorescence intensity (a.u.)"}
{"sequence": "ATATAATTGATAATAAATCAGGGCATGACATGTCACATATCGGAGTCACCTAGTGCAG", "binding signal": "56400 fluorescence intensity (a.u.)"}
{"sequence": "TGTTAGATTTAATGTAATTGATTTGATATTTTAGATATTGCGGAGTCACCTAGTGCAG", "binding signal": "49700 fluorescence intensity (a.u.)"}
{"sequence": "GCGAAATTAATCTTTTGGTTGTTTCTACCTTTGCTCTGATCGGAGTCACCTAGTGCAG", "binding signal": "5540 fluorescence intensity (a.u.)"}
{"sequence": "AAGACTAAAGGCTCAATTGATTGGACGGGAGATATGAAAACGGAGTCACCTAGTGCAG", "binding signal": "9490 fluorescence intensity (a.u.)"}
{"sequence": "TTAAATTTATACCCCACTTATATCTCACTTACACATCACTCGGAGTCACCTAGTGCAG", "binding signal": "7930 fluorescence intensity (a.u.)"}
{"sequence": "GAGCTCAGCTTGCAGGGAGCTTGGGTGTGTGATCATACACCGGAGTCACCTAGTGCAG", "binding signal": "63900 fluorescence intensity (a.u.)"}
{"sequence": "CTAATTACTATCCATCATGTTTCTGTGGACGCGCGGCTCACGGAGTCACCTAGTGCAG", "binding signal": "9700 fluorescence intensity (a.u.)"}
{"sequence": "TTTAAATTGTAATCCTACTTGAACTCTTCTTTATTTTCTTCGGAGTCACCTAGTGCAG", "binding signal": "6760 fluorescence intensity (a.u.)"}
{"sequence": "GCTGATTGATTCATTCTGATCTGAACATATAGACAACCATCGGAGTCACCTAGTGCAG", "binding signal": "54700 fluorescence intensity (a.u.)"}
{"sequence": "TCTCATCAATTGAATGGATATTATATTTTAATGTGTTCAGCGGAGTCACCTAGTGCAG", "binding signal": "8660 fluorescence intensity (a.u.)"}
{"sequence": "TTTTCTTGATTAATTAAATATAAATTTGCATTTCATTTCACGGAGTCACCTAGTGCAG", "binding signal": "16900 fluorescence intensity (a.u.)"}
{"sequence": "CAGATATAAATTGAGCGACTTCCAGAGTGATCAGCACTACCGGAGTCACCTAGTGCAG", "binding signal": "7440 fluorescence intensity (a.u.)"}
{"sequence": "CCGTTGGATTGGAATCGGAGGGCCTACAATGACTGAGTGCCGGAGTCACCTAGTGCAG", "binding signal": "5860 fluorescence intensity (a.u.)"}
{"sequence": "TAGGTGACAGTTTATTTAATGCTATTGACACTATTCTAGCCGGAGTCACCTAGTGCAG", "binding signal": "8640 fluorescence intensity (a.u.)"}
{"sequence": "ACTGATGAAATATCAAAGTGATTGTCAGACAAAGCGCCATCGGAGTCACCTAGTGCAG", "binding signal": "25800 fluorescence intensity (a.u.)"}
{"sequence": "CAAAACGAAATTGATAGATCTTAATGAGTTGTACAACTTTCGGAGTCACCTAGTGCAG", "binding signal": "20400 fluorescence intensity (a.u.)"}
{"sequence": "CCCAATTAATTACAATGGGCCACACGCTCGTGGCCCAACTCGGAGTCACCTAGTGCAG", "binding signal": "10900 fluorescence intensity (a.u.)"}
{"sequence": "GTATTAATCACATTTCATTTCAACTTTTGATTCTGATATGCGGAGTCACCTAGTGCAG", "binding signal": "5200 fluorescence intensity (a.u.)"}
{"sequence": "TTCTGAATGTGATTGAATTAATTGGACTTGCGTTGACCTTCGGAGTCACCTAGTGCAG", "binding signal": "59500 fluorescence intensity (a.u.)"}
{"sequence": "ACCCACCCTTCAATTAGCCTGTGAATTACTACTTTCTAATCGGAGTCACCTAGTGCAG", "binding signal": "7460 fluorescence intensity (a.u.)"}
{"sequence": "GTCTCGATATAATTATGAATTTTGAAATATATAAACCCATCGGAGTCACCTAGTGCAG", "binding signal": "8250 fluorescence intensity (a.u.)"}
{"sequence": "AATATCCCATGATTGACTAGCTAGATGAATCCATATGGGTCGGAGTCACCTAGTGCAG", "binding signal": "36500 fluorescence intensity (a.u.)"}
{"sequence": "CTCAAAATTTAAATTTAAGGTTAAAAGTTAAAATTTTACGCGGAGTCACCTAGTGCAG", "binding signal": "21200 fluorescence intensity (a.u.)"}
{"sequence": "AACTTAATTAAATTTAAAGCAGTTTGATTTTGACTAAAGTCGGAGTCACCTAGTGCAG", "binding signal": "31800 fluorescence intensity (a.u.)"}
